The source of these data is PubChem BioAssay.

Molecules are shown by their SMILES.

The first assay concerns Chordin-like protein 2 (CHRDL2). The assay is described as follows: compounds binding chordin-like 2 – biochemical, small-molecule microarray, 635 nm fluorescence, primary screen (AID 1126).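 Also: printed compound slides probed with Chrdl2 protein at 4 µg/mL for 1 h at 4 C; score merges 667 nm emission intensity with signal to noise over three replicate slides.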 Conditions: fluorescence 635 nm, higher = more signal.
Compound `[N-]=[N+]=NCc1ccccc1[C@@H]1OC(c2ccc(OCCCO)cc2)=N[C@]1(Cc1ccccc1)C(=O)NCC(O)CO` (stereo not given in full) showed a composite z-score of -0.549.

Take `COc1cc2c(cc1OC)CN(C(=O)[C@H]1[C@@H]3C(=O)O[C@@H](c4ccccc4)[C@@H](c4ccccc4)N3[C@@H](c3ccc(O)cc3)[C@]13C(=O)Nc1ccc(C#CCCO)cc13)CC2`: the composite z-score stood at 0.077.

In the case of `C=CCNC(=O)[C@@H]1[C@H]2C(=O)O[C@H](c3ccccc3)[C@H](c3ccccc3)N2[C@H](c2ccccc2OCCO)[C@@]12C(=O)N(C(=O)OCCOC)c1ccccc12`, the composite z-score is 0.66.

`CC1(C)[C@@H]2CC(C(O)C3C=CC4C(=O)N(c5ccccc5)C(=O)C4N3Nc3ccc([N+](=O)[O-])cc3)=C[C@H]1C2` (stereo not given in full) yielded a composite z-score of 0.649.

The compound `C=CCNC(=O)[C@H]1[C@@H]2C(=O)O[C@@H](c3ccccc3)[C@@H](c3ccccc3)N2[C@@H](c2ccccc2OCCO)[C@]12C(=O)Nc1ccc(C#CCC(C(=O)OC)C(=O)OC)cc12` showed a composite z-score of 1.37.

Consider `O=C1C2C=CC(C(O)c3cc(C(F)(F)F)cc(C(F)(F)F)c3)N(n3cnnc3)C2C(=O)N1Cc1ccccc1` (stereo not given), for which the composite z-score was -1.04.

In the case of `COc1cc(NN2C(C(O)c3ccco3)C=CC3C(=O)N(c4ccccc4)C(=O)C32)cc(OC)c1OC` (stereo not given), the composite z-score was -0.776.

Regarding `CN(C)CCCCCCNC(=O)[C@@H]1C[C@@H]2C(=O)N[C@@H](Cc3ccccc3)C(=O)N2[C@@H]1c1ccc(O)cc1`, the composite z-score amounted to 1.41.

`CC(C)NC(=O)[C@@]1(c2ccc([N+](=O)[O-])cc2)CC(=O)N(C2CCCCC2)[C@@H]1c1ccc(CO)cc1I`: the composite z-score was -0.589.

`C=CC[C@]1(C(=O)NCc2ccccc2)N=C(c2ccc(OCCCO)cc2)O[C@H]1c1ccccc1N=[N+]=[N-]` gave a composite z-score of -0.567.

The target of a further assay is Concanavalin-A (Canavalia ensiformis) (UniProt P02866). The assay is described as follows: compounds binding concanavalin A lectin – biochemical, small-molecule microarray, Alexa647 label, 635 nm, artefact control for SMM control protein annotation, primary screen (AID 1127).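 Also: z combines 667 nm emission intensity with signal-to-noise across three replicate slides.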 Conditions: ConA-A647 binding fluorescence, higher = more signal.
Sequence of Concanavalin-A (Canavalia ensiformis) (P02866 whole entry, looked up): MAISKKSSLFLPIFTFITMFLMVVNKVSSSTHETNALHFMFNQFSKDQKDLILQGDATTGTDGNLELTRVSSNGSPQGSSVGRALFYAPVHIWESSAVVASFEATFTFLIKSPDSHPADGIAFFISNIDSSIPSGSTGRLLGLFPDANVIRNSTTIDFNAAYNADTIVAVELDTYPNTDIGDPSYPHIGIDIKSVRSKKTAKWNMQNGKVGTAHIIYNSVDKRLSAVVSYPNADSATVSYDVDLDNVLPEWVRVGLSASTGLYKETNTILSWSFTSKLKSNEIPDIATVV
For `COc1ccc([C@H]2OC[C@@H]3C[C@@H](Cc4ccccc4)C(=O)N32)cc1`, the composite z-score worked out at 0.143.

In turn, `COCCCNC(=O)[C@@H]1c2ccccc2C(=O)N(Cc2ccccc2Cl)[C@H]1c1ccc(CO)cc1` came in with a composite z-score of 0.772.

Turning to `O=C1C2C=CC(C(O)c3cccc4ccccc34)N(Nc3ccccc3F)C2C(=O)N1c1ccccc1` (stereo not given), the composite z-score was 1.09.

Take `COC(=O)[C@@]1(CCS(=O)(=O)c2ccccc2)N=C(c2ccc(OCCCO)cc2)O[C@H]1c1ccccc1CN=[N+]=[N-]`: the composite z-score came out at 1.08.

The compound `C=C[C@H](OC)[C@@H](OC(=O)Nc1ccc(OC)cc1)c1ccc(O)c(F)c1` came in with a composite z-score of -1.15.

In turn, `C=CCC(OC(C)=O)[C@@H]1[C@@H](N(Cc2ccc(-c3ccccc3)cc2)C(=O)c2cccc3ccccc23)c2cc(OCCCO)ccc2N1C(=O)c1ccc(-c2ccccc2)cc1` (stereo not given in full) had a composite z-score of -0.249.

With `C=CCOC(=O)[C@H]1[C@@H]2C(=O)O[C@@H](c3ccccc3)[C@@H](c3ccccc3)N2[C@@H](c2ccc(OCCOC(=O)[C@H]3C[C@H]4C(=O)N[C@@H](CCCC[N+](C)(C)C)C(=O)N4[C@H]3c3ccc(O)cc3)cc2)[C@]12C(=O)Nc1ccc(I)cc12`, the composite z-score amounted to 0.401.

Compound `COC(=O)[C@@]1(Cc2ccc(OC)cc2)[C@@H]2C(=CC(=O)[C@H]2CC(=O)C(=O)N2CCCC2)CN1C(=O)c1ccccc1` showed a composite z-score of 0.0351.

Compound `C[C@H]1NC(=O)[C@@]23C(=O)N[C@@H](Cc4ccccc4)C2[C@H](C)[C@@]2(C)O[C@H]2C3/C=C/C/C=C\CNC(=O)[C@@H]2CCCN2C1=O` (stereo not given in full) had a composite z-score of 1.13.

Compound `O=C(OCc1ccccc1)C1=CCC2c3[nH]c4ccccc4c3C(=O)C1N2S(=O)(=O)c1ccccc1[N+](=O)[O-]` (stereo not given) registered a composite z-score of 0.996.

As to `COC(=O)[C@@]1(Cc2ccc(OC)cc2)[C@H]2c3cc(C(=O)N4CCCC4)n(Cc4ccc(C)c(F)c4F)c3C[C@H]2CN1C(=O)c1ccccc1`, the composite z-score was found to be 1.15.

Regarding `C=CCOC(=O)[C@H]1[C@@H]2C(=O)O[C@@H](c3ccccc3)[C@@H](c3ccccc3)N2[C@@H](c2ccc(OCCOC(=O)[C@H]3C[C@H]4C(=O)N[C@@H](CCCCNC(C)=O)C(=O)N4[C@H]3c3cccc(OCCO)c3)cc2)[C@]12C(=O)Nc1ccccc12`, the composite z-score was 1.15.

Compound `CC(C)c1ccc(NN2C(C(O)c3ccc(B(O)O)cc3)C=CC3C(=O)N(c4ccccc4)C(=O)C32)cc1` (stereo not given) registered a composite z-score of 1.06.

Compound `CCCC=C(CCC)[C@@H](NC(=O)c1cccs1)c1ccc(C(F)(F)F)cc1` showed a composite z-score of 0.79.

Compound `COc1ccc(C#Cc2ccc3c(c2)[C@]2(C(=O)N3)[C@H](C(=O)Nc3nc4ccccc4s3)[C@H]3C(=O)O[C@H](c4ccccc4)[C@H](c4ccccc4)N3[C@@H]2c2ccc(O)cc2)cc1` came in with a composite z-score of 1.12.

As for `CCCCCCc1nc(-c2cc(C)c(OC)c(C)c2)cc2c1[Si](C(C)C)(C(C)C)OC2`, the composite z-score is 0.208.

In turn, `COCCOC(=O)N1C(=O)[C@@]2(c3cc(C#Cc4ccc(OC)cc4)ccc31)[C@H](c1ccccc1OCCO)N1[C@H](c3ccccc3)[C@H](c3ccccc3)OC(=O)[C@H]1[C@@H]2C(=O)NC[C@H](O)c1ccccc1` showed a composite z-score of 0.999.

For `COC(=O)C(CC#Cc1ccc2c(c1)[C@]1(C(=O)N2)[C@H](c2ccc(OCCO)cc2)N2[C@H](c3ccccc3)[C@H](c3ccccc3)OC(=O)[C@H]2[C@@H]1C(=O)N1CCc2cc(OC)c(OC)cc2C1)C(=O)OC`, the composite z-score turned out to be 1.15.

Compound `COCCOC(=O)N1C(=O)[C@@]2(c3cc(C#CCC(C(=O)OC)C(=O)OC)ccc31)[C@H](c1ccccc1OCCO)N1[C@H](c3ccccc3)[C@H](c3ccccc3)OC(=O)[C@H]1[C@@H]2C(=O)N1CCN(c2ncccn2)CC1` yielded a composite z-score of 1.12.

`O=C(c1ccccc1)N1C(=O)[C@]2(COC(c3ccc(OCCCO)cc3)=N2)Cc2ccccc21` showed a composite z-score of 1.16.

For `COc1ccc([Si](C)(C)[C@@H]2[C@@H](CCO)O[C@]3(C(=O)N(Cc4ccc(N(C=O)c5ccccc5)cc4)c4ccccc43)[C@H]2C)cc1`, the composite z-score stood at 0.786.

The compound `O=C1c2ccccc2[C@](Cc2ccccc2I)(C(=O)NCC(F)(F)F)[C@H](c2ccc(CO)cc2)N1Cc1ccccc1Cl` displayed a composite z-score of 1.09.

`COCCOC(=O)N1C(=O)[C@@]2(c3cc(C#CCCO)ccc31)[C@H](C(N)=O)[C@H]1C(=O)O[C@H](c3ccccc3)[C@H](c3ccccc3)N1[C@@H]2c1ccc(O)cc1` gave a composite z-score of -0.332.

On to `C=C(CCCC)/C(=C/C[C@@H](OC(=O)c1ccncc1)c1ccc(OCCO)cc1)c1cc(C(=O)OC)ccc1OC`, for which the composite z-score came to 0.249.

`C=CCN1C(=O)[C@]2(O[C@H](CCn3cc([C@H](O)c4ccccc4)nn3)[C@@H]([Si](C)(C)c3ccc(OC)cc3)[C@@H]2C)c2ccccc21`: the composite z-score was -0.847.

On to `[N-]=[N+]=NCc1ccccc1[C@@H]1OC(c2ccc(OCCCO)cc2)=N[C@]1(Cc1ccccc1)C(=O)NCC(O)CO` (stereo not given in full), for which the composite z-score amounted to 0.306.

Consider `COc1cc2c(cc1OC)CN(C(=O)[C@H]1[C@@H]3C(=O)O[C@@H](c4ccccc4)[C@@H](c4ccccc4)N3[C@@H](c3ccc(O)cc3)[C@]13C(=O)Nc1ccc(C#CCCO)cc13)CC2`, for which the composite z-score was 0.964.

Compound `C=CCNC(=O)[C@@H]1[C@H]2C(=O)O[C@H](c3ccccc3)[C@H](c3ccccc3)N2[C@H](c2ccccc2OCCO)[C@@]12C(=O)N(C(=O)OCCOC)c1ccccc12` yielded a composite z-score of 1.16.

For the compound `CC1(C)[C@@H]2CC(C(O)C3C=CC4C(=O)N(c5ccccc5)C(=O)C4N3Nc3ccc([N+](=O)[O-])cc3)=C[C@H]1C2` (stereo not given in full), the composite z-score turned out to be 1.17.

The compound `C=CCNC(=O)[C@H]1[C@@H]2C(=O)O[C@@H](c3ccccc3)[C@@H](c3ccccc3)N2[C@@H](c2ccccc2OCCO)[C@]12C(=O)Nc1ccc(C#CCC(C(=O)OC)C(=O)OC)cc12` gave a composite z-score of 0.944.

With `O=C1C2C=CC(C(O)c3cc(C(F)(F)F)cc(C(F)(F)F)c3)N(n3cnnc3)C2C(=O)N1Cc1ccccc1` (stereo not given), the composite z-score is 0.516.

`COc1cc(NN2C(C(O)c3ccco3)C=CC3C(=O)N(c4ccccc4)C(=O)C32)cc(OC)c1OC` (stereo not given) registered a composite z-score of 0.498.

In turn, `CN(C)CCCCCCNC(=O)[C@@H]1C[C@@H]2C(=O)N[C@@H](Cc3ccccc3)C(=O)N2[C@@H]1c1ccc(O)cc1` had a composite z-score of 1.21.

Regarding `CC(C)NC(=O)[C@@]1(c2ccc([N+](=O)[O-])cc2)CC(=O)N(C2CCCCC2)[C@@H]1c1ccc(CO)cc1I`, the composite z-score came to 0.347.

Consider `C=CC[C@]1(C(=O)NCc2ccccc2)N=C(c2ccc(OCCCO)cc2)O[C@H]1c1ccccc1N=[N+]=[N-]`, for which the composite z-score was 1.09.
